Measured values: PubChem BioAssay (NCATS)
Results filed as inconclusive are left out. Active and inactive are the calls of the source. The call rests on the fitted dose curve; in most records, active means well fitted curve in the direction sought with a large enough effect; inconclusive means small, poorly fitted or top-dose-only effect, or another doubt; inactive means no such curve, though single readings can be large; an effect the other way counts as inactive or inconclusive.

Assays:
KB-3-1 = experiment: Cytotoxic Profiling of Annotated Libraries Using Quantitative High-Throughput Screening (AID 1296008); conditions: Five cell lines viability, CellTiter-Glo ATP luminescence, 48-72 h; max response: stronger effect = lower value; further: nearly all actives have a fitted effect of over 60% in size; on max response: on the % scale 0 is the no-effect control and ±100 the full control effect
Outline: (§1)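 Compounds were pin-transferred onto cells and incubated 48 or 72 hr at 37 degree Celsius, 95% humidity. CellTiter-Glo was added, plates sat 10 min at room temperature, then ATP-coupled luminescence was imaged as the viability read-out.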

NIH3T3 [1] = experiment: as above; conditions: Five cell lines viability, CellTiter-Glo ATP luminescence, 48-72 h; max response: stronger effect = lower value
Outline: as §1

CRL-7250 = normal cell line; experiment: qHTS assay to identify novel small-molecules to repurpose for Merkel cell carcinoma treatment (AID 1296009); conditions: MCC and control cell lines, CellTiter-Glo viability, 72 h; at 44.8 µM (top of the series) unless noted; further: nearly all actives have a fitted effect of over 60% in size
Outline: (§2)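 Viability readout: ATP luminescence (CellTiter-Glo) after 72 hr drug exposure at 37 degree celsius. Dose-response format was 8 points for NPC and 11 points for MIPE; data normalized to in-plate controls.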

NIH3T3 [2] = experiment: as above; conditions: MCC and control cell lines, CellTiter-Glo viability, 72 h; at 44.8 µM (top of the series) unless noted
Outline: as §2

C33A = experiment: Primary qHTS to identify gynecologic anti-cancer compounds using libraries of approved drugs and bioactive compounds (AID 1345084); conditions: Gynecologic cancer cell panel viability, ATPlite luminescence, 48 h; series mostly up to 57.5 µM; further: on the % scale 0 is the no-effect control and ±100 the full control effect; nearly all actives have a fitted effect of over 55% in size
Outline: (§3)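 Cells, 1,000 per well, plated 16 h, then exposed 48 h at 37 C to compounds. Viability by ATPlite luminescence after 15 min at room temperature.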

CAOV3 = experiment: as above; conditions: Gynecologic cancer cell panel viability, ATPlite luminescence, 48 h; series mostly up to 57.5 µM
Outline: as §3

CASKI = experiment: as above; conditions: Gynecologic cancer cell panel viability, ATPlite luminescence, 48 h; series mostly up to 57.5 µM
Outline: as §3

Es-2 = experiment: as above; conditions: Gynecologic cancer cell panel viability, ATPlite luminescence, 48 h; series mostly up to 57.5 µM
Outline: as §3

HeLa = experiment: as above; conditions: Gynecologic cancer cell panel viability, ATPlite luminescence, 48 h; series mostly up to 57.5 µM
Outline: as §3

Hek293T [3] = experiment: as above; conditions: Gynecologic cancer cell panel viability, ATPlite luminescence, 48 h, control line for the selectivity index; series mostly up to 57.5 µM
Outline: as §3

JEG-3 = experiment: as above; conditions: Gynecologic cancer cell panel viability, ATPlite luminescence, 48 h; series mostly up to 57.5 µM
Outline: as §3

OV90 = experiment: as above; conditions: Gynecologic cancer cell panel viability, ATPlite luminescence, 48 h; series mostly up to 57.5 µM
Outline: as §3

HACAT = experiment: qHTS assay to identify novel small-molecules to repurpose for Merkel cell carcinoma treatment (AID 1296009); conditions: MCC and control cell lines, CellTiter-Glo viability, 72 h; at 44.8 µM (top of the series) unless noted; further: nearly all actives have a fitted effect of over 60% in size
Outline: as §2

HEK293T [4] = experiment: as above; conditions: MCC and control cell lines, CellTiter-Glo viability, 72 h; at 44.8 µM (top of the series) unless noted
Outline: as §2

CN1CCCC1CCOC(c1cc2nccc(C(=O)O)c2[nH]1)c1ccccc1Cl (stereo not given)
inactive: max response (KB-3-1) 7.27% | outcome (NIH3T3 [1]) | outcome (CRL-7250) | outcome (NIH3T3 [2]) | Potency (C33A) | Potency (CAOV3) | Potency (CASKI) | Potency (Es-2) | Potency (HeLa) | Potency (Hek293T [3]) | Potency (JEG-3) | Potency (OV90)

CC(C)[C@@H](CN1CC[C@@](C)(c2cccc(O)c2)[C@@H](C)C1)NC(=O)[C@H]1Cc2ccc(O)cc2CN1
inactive: max response (KB-3-1) 4.16% | outcome (NIH3T3 [1]) | outcome (CRL-7250) | outcome (HACAT) | Potency (C33A) | Potency (CAOV3) | Potency (CASKI) | Potency (Es-2) | Potency (HeLa) | Potency (Hek293T [3]) | Potency (JEG-3) | Potency (OV90)

CN[C@H]1[C@H](O)[C@H](O[C@@H]2[C@@H](O)[C@H](O[C@H]3O[C@H]([C@H](C)O)[C@@H](O)[C@H](O)[C@H]3N)[C@@H](N)C[C@H]2N)OC[C@@]1(C)O
inactive: max response (KB-3-1) 3.55% | max response (NIH3T3 [1]) 4.53% | outcome (CRL-7250) | outcome (HACAT) | Potency (C33A) | Potency (CASKI) | Potency (Es-2) | Potency (HeLa) | Potency (Hek293T [3]) | Potency (JEG-3) | Potency (OV90)

O=C(N1CCOCC1)N1CCN(c2ccc(Cl)cc2)CC1
inactive: max response (KB-3-1) 6.75% | outcome (NIH3T3 [1]) | outcome (CRL-7250) | outcome (HACAT) | Potency (C33A) | Potency (CAOV3) | Potency (CASKI) | Potency (Es-2) | Potency (HeLa) | Potency (Hek293T [3]) | Potency (JEG-3) | Potency (OV90)

CCc1c(C(=O)C(N)=O)c2c(OCC(=O)OC)cccc2n1Cc1ccccc1
inactive: outcome (KB-3-1) | max response (NIH3T3 [1]) -0.844% | outcome (CRL-7250) | outcome (HEK293T [4]) | Potency (C33A) | Potency (CAOV3) | Potency (CASKI) | Potency (Es-2) | Potency (HeLa) | Potency (Hek293T [3]) | Potency (JEG-3) | Potency (OV90)

O=C(O)c1ccnc2cc(C(OCCN3CCCCC3)c3ccccc3Cl)[nH]c12 (stereo not given)
inactive: outcome (KB-3-1) | max response (NIH3T3 [1]) -0.205% | outcome (CRL-7250) | outcome (HACAT) | outcome (HEK293T [4]) | Potency (C33A) | Potency (CAOV3) | Potency (CASKI) | Potency (Es-2) | Potency (HeLa) | Potency (Hek293T [3]) | Potency (JEG-3) | Potency (OV90)

N#CC(OC1OC(COC2OC(CO)C(O)C(O)C2O)C(O)C(O)C1O)c1ccccc1 (stereo not given)
inactive: max response (KB-3-1) 9.88% | outcome (NIH3T3 [1]) | outcome (CRL-7250) inactive [at 17.4 µM] | outcome (HACAT) inactive [at 17.4 µM] | outcome (HEK293T [4]) inactive [at 17.4 µM] | outcome (NIH3T3 [2]) inactive [at 17.4 µM] | Potency (C33A) | Potency (CAOV3) | Potency (CASKI) | Potency (Es-2) | Potency (Hek293T [3]) | Potency (JEG-3) | Potency (OV90)

COc1ccccc1CN[C@H]1C2CCN(CC2)[C@H]1C(c1ccccc1)c1ccccc1
inactive: max response (KB-3-1) -8.54% | outcome (NIH3T3 [1]) | outcome (CRL-7250) | outcome (HACAT) | outcome (NIH3T3 [2]) | Potency (C33A) | Potency (CASKI) | Potency (Es-2) | Potency (HeLa) | Potency (Hek293T [3]) | Potency (JEG-3)

C/C=C(\C)C(=O)O[C@H]1[C@H](OC(C)=O)[C@]2(CO)[C@H](O)[C@H](O)[C@]3(C)C(=CCC4[C@@]5(C)CC[C@H](O[C@@H]6O[C@H](C(=O)O)[C@@H](O)[C@H](O[C@@H]7OC[C@H](O)[C@H](O[C@@H]8OC[C@H](O)[C@H](O)[C@H]8O)[C@H]7O)[C@H]6O[C@@H]6O[C@H](CO)[C@@H](O)[C@H](O)[C@H]6O)C(C)(C)C5CC[C@]43C)[C@@H]2CC1(C)C (stereo not given in full)
inactive: outcome (KB-3-1) | outcome (NIH3T3 [1]) | outcome (HEK293T [4]) inactive [at 9.27 µM] | activity change, negative = cytotoxicity (C33A) 0.756% [at 6.55 µM] | activity change, negative = cytotoxicity (CAOV3) 0.059% [at 6.55 µM] | activity change, negative = cytotoxicity (CASKI) 13.6% [at 6.55 µM] | activity change, negative = cytotoxicity (Es-2) -0.471% [at 6.55 µM] | activity change, negative = cytotoxicity (HeLa) 10.9% [at 6.55 µM] | activity change, negative = cytotoxicity (Hek293T [3]) -2.46% [at 6.55 µM] | activity change, negative = cytotoxicity (JEG-3) -2.67% [at 6.55 µM] | activity change, negative = cytotoxicity (OV90) -10.1% [at 6.55 µM]

CC(C)=C1CC[C@]23CO[C@H](C2)[C@@](O)(C(=O)O)CCC13 (stereo not given in full)
inactive: max response (KB-3-1) 4.44% | max response (NIH3T3 [1]) 1.86% | outcome (HEK293T [4]) | Potency (C33A) | Potency (CAOV3) | Potency (CASKI) | Potency (Es-2) | Potency (HeLa) | Potency (Hek293T [3]) | Potency (JEG-3) | Potency (OV90)

COC1CC(O[C@H]2CC[C@@]3(C)C(=CCC4C3C(O)[C@@H](O)[C@]3(C)[C@@H](C(C)=O)CC[C@]43O)C2)OC(C)C1OC1CC(OC)C(OC2OC(C)C(O)C(O)C2O)C(C)O1 (stereo not given in full)
inactive: outcome (KB-3-1) | outcome (NIH3T3 [1]) | outcome (HACAT) inactive [at 9.27 µM] | outcome (HEK293T [4]) inactive [at 9.27 µM] | outcome (NIH3T3 [2]) inactive [at 9.27 µM] | activity change, negative = cytotoxicity (C33A) -3.17% [at 11.6 µM] | activity change, negative = cytotoxicity (CAOV3) -3.8% [at 11.6 µM] | activity change, negative = cytotoxicity (CASKI) -11.2% [at 11.6 µM] | activity change, negative = cytotoxicity (Es-2) -3.8% [at 11.6 µM] | activity change, negative = cytotoxicity (HeLa) -11.4% [at 11.6 µM] | activity change, negative = cytotoxicity (Hek293T [3]) -2.86% [at 11.6 µM] | activity change, negative = cytotoxicity (JEG-3) -1.29% [at 11.6 µM] | activity change, negative = cytotoxicity (OV90) -0.104% [at 11.6 µM]

CC1=C2C[C@H]3[C@@H](CC=C4C[C@@H](O)CC[C@@]43C)[C@@H]2CC[C@]12O[C@@H]1C[C@H](C)CN[C@H]1[C@H]2C
inactive: max response (KB-3-1) 1.29% | outcome (NIH3T3 [1]) | outcome (HEK293T [4]) | outcome (NIH3T3 [2]) | Potency (C33A) | Potency (CAOV3) | Potency (CASKI) | Potency (Es-2) | Potency (HeLa) | Potency (Hek293T [3]) | Potency (JEG-3) | Potency (OV90)

COC(=O)C12C(=O)C(C)(O)C(=O)C1(C)C(C)=CC1C34CCC(OC3=O)C(C)(CO)C4CCC12C (stereo not given)
inactive: outcome (KB-3-1) | outcome (NIH3T3 [1]) | outcome (CRL-7250) inactive [at 17.4 µM] | outcome (NIH3T3 [2]) inactive [at 17.4 µM] | Potency (C33A) | Potency (CASKI) | Potency (Es-2) | Potency (HeLa) | Potency (Hek293T [3]) | Potency (JEG-3) | Potency (OV90)

CN1C(=O)c2ccccc2NC(=O)[C@]12O[C@@H]2c1ccccc1
inactive: max response (KB-3-1) 8.97% | max response (NIH3T3 [1]) -7.39% | outcome (HEK293T [4]) | Potency (C33A) | Potency (CAOV3) | Potency (CASKI) | Potency (Es-2) | Potency (HeLa) | Potency (Hek293T [3]) | Potency (JEG-3) | Potency (OV90)
